# In PubChem BioAssay (Tox21):
# Unmarked numbers belong to inactive results. Records with an inconclusive call do not appear. Entries that show only a call come without a potency. Activity calls are given as the source filed them. Unless noted, the call rests on the fitted dose curve; in most records, active means well fitted curve in the direction sought with a large enough effect in the repeat runs; inconclusive means weak or mixed curves; inactive means no such curve, though single readings can be large; an effect the other way counts as inactive or inconclusive.
# Legend:
# [1] = qHTS assay for small molecules that induce genotoxicity in human embryonic kidney cells expressing luciferase-tagged ATAD5 (AID 651632); further: nearly all actives have a fitted effect of over 15% in size
# Outline: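 Luminescence read-out: after 16 hr compound exposure at 37C, ATAD5-luciferase HEK293T cells received Amplite, 30 min RT, then CCD imaging. A rise in signal marks genotoxic stress.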
# [2] = qHTS assay for small molecule agonists of the p53 signaling pathway - cell viability (AID 651633; calls by dose curve; further: nearly all actives have a fitted effect of over 30% in size; further: potency means the concentration at half of the fitted maximal effect)
# Outline: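 p53RE-bla cells, seeded at 4,000 per well and rested 5 h at 37 C/5% CO2, received compounds in DMSO for 16 h at 37 C. CellTiter-Glo was then added, and luminescence was read after 30 min at room temperature to gauge cytotoxicity.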
# [3] = qHTS assay for small molecule disruptors of the mitochondrial membrane potential - cell viability (AID 720634; calls by dose curve; further: nearly all actives have a fitted effect of over 20% in size; further: potency means the concentration at half of the fitted maximal effect)
# Outline: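 Luminescence from CellTiter-Glo (ATP content) gave viability in HepG2 cells, read in the same wells as the MMP dye assay after 1 hr compound exposure at 37 C.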
# [4] = qHTS assay for small molecule disruptors of the mitochondrial membrane potential (AID 720635); further: potency means the concentration at half of the fitted maximal effect
# Outline: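 HepG2 cells (2,000/well) attached overnight at 37C, then took compound for 1 hr at 37C, 5% CO2. Mito-MPS dye was added for 30 min; fluorescence was read at 490/535 nm (monomers) and 540/590 nm (aggregates).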
# [5] = qHTS assay to test for compound auto fluorescence at 590 nm (red) in HepG2 cells (AID 720674)
# Outline: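 Intrinsic compound fluorescence in the red window (Ex/Em 540/590 nm) is measured in attached HepG2 cells exposed for 1 hr, DMSO vehicle as baseline, benchmarked to Rose Bengal sodium.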
# [6] = qHTS assay to test for compound auto fluorescence at 535 nm (green) in HepG2 cells (AID 720675)
# [7] = qHTS assay to test for compound auto fluorescence at 460 nm (blue) in HEK293 cells (AID 720678)
# Outline: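 Blue read-out at excitation 405 nm and emission 460 nm follows overnight compound exposure of HEK293 cells at 37C in 5% CO2. Activity is given as auto fluorescence equivalency to triamterene.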
# [8] = qHTS assay to test for compound auto fluorescence at 590 nm (red) in HEK293 cells (AID 720679)
# Outline: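 Red channel, Ex/Em 540/590nm; signal expressed as equivalency to Rose Bengal sodium. HEK293, 2,000 cells/well, 10% dialyzed FBS; 23 nL compound pinned after 4-5 hr attachment; overnight 37C/5% CO2 before reading.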
# [9] = qHTS assay to test for compound auto fluorescence at 535 nm (green) in HEK293 cells (AID 720680)
# [10] = qHTS assay to test for compound auto fluorescence at 460 nm (blue) in HEK293 cell free culture (AID 720681); further: potency means the concentration at half of the fitted maximal effect
# Outline: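 Test compounds were pinned into cell-free culture medium (DMEM with 10% FBS) and fluorescence was read directly at Ex/Em 405/460 nm. Signals were expressed as fluorescence equivalents of triamterene, with DMSO vehicle as control.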
# [11] = qHTS assay to test for compound auto fluorescence at 535 nm (green) in HEK293 cell free culture (AID 720682)
# Outline: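 Fluorescein serves as the green reference fluorophore; each compound's intrinsic emission at 535 nm (excitation 485 nm) is reported as an equivalent amount of that dye, measured in serum-containing DMEM without cells.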
# [12] = qHTS assay to test for compound auto fluorescence at 590 nm (red) in HEK293 cell free culture (AID 720683)
# Outline: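 Tox21 10K library compounds were pinned into cell-free DMEM with 10% FBS and fluorescence was read at excitation 540 nm. Activity is expressed as Rose Bengal sodium equivalency.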
# [13] = qHTS assay to test for compound auto fluorescence at 460 nm (blue) in HepG2 cell free culture (AID 720685); further: potency means the concentration at half of the fitted maximal effect
# Outline: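 Cell-free plates of MEM plus 10% FBS received 23 nL compound or DMSO vehicle; blue-channel (405/460 nm) intensity scored against triamterene as reference fluorophore.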
# [14] = qHTS assay to test for compound auto fluorescence at 535 nm (green) in HepG2 cell free culture (AID 720686)
# [15] = qHTS assay to test for compound auto fluorescence at 460 nm (blue) in HepG2 cells (AID 720687); further: potency means the concentration at half of the fitted maximal effect
# Outline: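 Cells (2,000/well in MEM with 10% FBS) attached overnight at 37 C, then were exposed to compound or DMSO for 1 hr at 37 C, 5% CO2. Fluorescence read at Ex/Em 405/460 nm, expressed as triamterene-equivalent signal.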
# [16] = qHTS assay for small molecules that induce genotoxicity in human embryonic kidney cells expressing luciferase-tagged ATAD5 - cell viability (AID 651634; calls by dose curve; further: nearly all actives have a fitted effect of over 25% in size; further: potency means the concentration at half of the fitted maximal effect)
# Outline: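 HEK293T ATAD5-luc cells, 2,000/well; compound 15.5 hr, 37C/5% CO2; CellTiter-Fluor 30 min, 37C; fluorescence read.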
# [17] = qHTS assay to test for compound auto fluorescence at 590 nm (red) in HepG2 cell free culture (AID 720684)
# Outline: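 Ex 540 / Em 590 nm read of compound in cell-free MEM (10% FBS). Rose Bengal sodium reference.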
# [18] = target: Glucocorticoid receptor (Homo sapiens) (UniProt P04150); assay: qHTS assay to identify small molecule agonists of the glucocorticoid receptor (GR) signaling pathway (AID 720691; active means well fitted activation curve with a large enough effect in the signal ratio in the repeat runs, not every such curve was filed as active; the % refers to the signal ratio)
# Outline: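 HeLa GR-bla reporter line; cells pre-incubated 4 h, compound in DMSO 18 h at 37 C; LiveBLAzer B/G FRET substrate 2 h RT; fluorescence intensity read-out.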
# [19] = target: Glucocorticoid receptor (Homo sapiens) (UniProt P04150); assay: qHTS assay to identify small molecule antagonists of the glucocorticoid receptor (GR) signaling pathway (AID 720692; active means well fitted inhibition curve with a large enough effect in the signal ratio in the repeat runs, not every such curve was filed as active; the % refers to the signal ratio; further: potency means the concentration at half of the fitted maximal effect)
# Outline: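 Read-out: beta-lactamase FRET substrate fluorescence, 2 h at room temperature, in HeLa cells stably carrying a GRE-driven bla reporter. Compounds were co-incubated with 5 nM dexamethasone agonist (final) for 18 h at 37 C.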
# Tags describe the fitted curve by direction and shape or compound fluorescence and quenching.
# Glucocorticoid receptor (Homo sapiens), sequence (P04150 whole entry, looked up): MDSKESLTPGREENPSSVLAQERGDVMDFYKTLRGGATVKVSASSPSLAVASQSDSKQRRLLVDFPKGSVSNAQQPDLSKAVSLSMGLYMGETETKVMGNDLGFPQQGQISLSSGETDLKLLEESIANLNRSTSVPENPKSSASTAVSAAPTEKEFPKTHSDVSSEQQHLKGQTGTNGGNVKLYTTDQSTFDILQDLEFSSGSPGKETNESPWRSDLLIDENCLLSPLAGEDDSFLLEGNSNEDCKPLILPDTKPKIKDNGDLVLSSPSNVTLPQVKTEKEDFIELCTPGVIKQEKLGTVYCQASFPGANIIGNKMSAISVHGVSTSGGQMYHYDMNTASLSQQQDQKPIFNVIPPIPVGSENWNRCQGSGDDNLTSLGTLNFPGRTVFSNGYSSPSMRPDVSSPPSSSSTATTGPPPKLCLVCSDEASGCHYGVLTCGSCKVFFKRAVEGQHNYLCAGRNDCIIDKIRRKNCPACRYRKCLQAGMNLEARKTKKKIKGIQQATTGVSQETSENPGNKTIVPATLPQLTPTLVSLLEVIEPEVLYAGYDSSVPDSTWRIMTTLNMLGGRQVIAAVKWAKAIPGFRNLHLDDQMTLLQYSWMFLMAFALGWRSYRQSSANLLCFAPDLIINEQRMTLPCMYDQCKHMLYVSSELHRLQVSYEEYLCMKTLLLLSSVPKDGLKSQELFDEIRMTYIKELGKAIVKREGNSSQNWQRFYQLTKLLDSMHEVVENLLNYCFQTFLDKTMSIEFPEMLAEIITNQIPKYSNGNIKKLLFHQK
compound,measurement,setting,value
Cc1ccccc1S,Potency,[1],inactive
same,Potency,[2],inactive
same,Potency,[3],inactive
same,Potency,[4],inactive
same,outcome,[5],inactive
same,outcome,[6],inactive
same,Potency,[7],inactive
same,outcome,[8],inactive
same,outcome,[9],inactive
same,Potency,[10],inactive
same,outcome,[11],inactive
same,outcome,[12],inactive
same,Potency,[13],inactive
same,outcome,[14],inactive
same,Potency,[15],inactive
CN(C(=O)CN(CCO)CC(=O)N(C)C(C)(C)Cc1ccccc1)C(C)(C)Cc1ccccc1,Potency,[1],inactive
same,Potency,[2],inactive
same,Potency,[16],inactive
same,Potency,[3],inactive
same,"fluorescence, relative to Rose Bengal",[5],-0.825% [at 18.6 µM]
same,"fluorescence, % of fluorescein control",[6],-0.0053% [at 18.6 µM]
same,"fluorescence, % of fluorescent control",[8],0.0938% [at 18.6 µM]
same,"fluorescence, % of fluorescein",[9],0.0843% [at 18.6 µM]
same,"fluorescence, % of fluorescent control",[10],0.0268% [at 18.6 µM]
same,activity change,[11],-0.0126% [at 18.6 µM]
same,"fluorescence, % of fluorescent control",[12],0% [at 18.6 µM]
same,"fluorescence, % of Rose Bengal",[17],0.844% [at 18.6 µM]
same,"fluorescence, % of fluorescent control",[13],-0.036% [at 18.6 µM]
same,"fluorescence, % of fluorescein control",[14],0.0894% [at 18.6 µM]
same,"fluorescence, % of fluorescent control",[15],0.0182% [at 18.6 µM]
same,Potency,[18],inactive
C1COC1,Potency,[1],inactive
same,Potency,[2],inactive
same,Potency,[3],inactive
same,Potency,[4],inactive
same,outcome,[5],inactive
same,outcome,[6],inactive
same,Potency,[7],inactive
same,outcome,[8],inactive
same,outcome,[9],inactive
same,Potency,[10],inactive
same,outcome,[11],inactive
same,outcome,[12],inactive
same,outcome,[17],inactive
same,Potency,[13],inactive
same,outcome,[14],inactive
same,Potency,[18],inactive
C=C(C)C(=O)OCCOCCOC(=O)C(=C)C,Potency,[1],inactive
same,Potency,[16],inactive
same,Potency,[3],inactive
same,Potency,[4],inactive
same,outcome,[5],inactive
same,outcome,[6],inactive
same,outcome,[8],inactive
same,outcome,[9],inactive
same,Potency,[10],inactive
same,outcome,[11],inactive
same,outcome,[12],inactive
same,outcome,[17],inactive
same,Potency,[13],inactive
same,Potency,[15],inactive
COc1ccccc1NC(=O)c1cc2ccccc2cc1O,Potency,[1],inactive
same,Potency,[2],54.5 µM (active)
same,Potency,[16],inactive
same,Potency,[3],7.7 µM (active)
same,outcome,[5],inactive
same,outcome,[6],inactive
same,outcome,[8],inactive
same,outcome,[9],inactive
same,Potency,[10],44.7 µM (active)
same,outcome,[11],inactive
same,outcome,[12],inactive
same,outcome,[17],inactive
same,Potency,[13],39.8 µM [fluorescent] (active)
same,outcome,[14],inactive
same,Potency,[15],39.8 µM [fluorescent] (active)
same,Potency,[18],inactive
same,Potency,[19],38.9 µM (active)
Brc1cc(Br)c(Oc2cc(Br)c(Br)cc2Br)cc1Br,Potency,[1],inactive
same,Potency,[16],inactive
same,Potency,[3],inactive
same,outcome,[5],inactive
same,outcome,[6],inactive
same,Potency,[7],inactive
same,outcome,[8],inactive
same,outcome,[9],inactive
same,Potency,[10],inactive
same,outcome,[11],inactive
same,outcome,[12],inactive
same,outcome,[17],inactive
same,Potency,[13],inactive
same,outcome,[14],inactive
C[C@@H]1CC(=O)NN=C1c1ccc(NN=C(C#N)C#N)cc1,Potency,[1],inactive
same,Potency,[2],6.68 µM (active)
same,Potency,[4],23.7 µM (active)
same,outcome,[5],inactive
same,outcome,[6],inactive
same,Potency,[7],inactive
same,outcome,[8],inactive
same,outcome,[9],inactive
same,Potency,[10],inactive
same,outcome,[11],inactive
same,outcome,[12],inactive
same,outcome,[17],inactive
same,Potency,[13],inactive
same,outcome,[14],inactive
same,Potency,[15],inactive
Cc1ccc(Cl)c(Nc2ccccc2C(=O)O)c1Cl,Potency,[1],inactive
same,Potency,[2],inactive
same,Potency,[16],inactive
same,Potency,[3],inactive
same,outcome,[5],inactive
same,outcome,[6],inactive
same,outcome,[8],inactive
same,outcome,[9],inactive
same,Potency,[10],inactive
same,outcome,[11],inactive
same,outcome,[12],inactive
same,outcome,[17],inactive
same,Potency,[13],inactive
same,outcome,[14],inactive
same,Potency,[15],inactive
CC(CN(C)C)C(C)(O)Cc1ccc(Cl)cc1 (stereo not given),Potency,[1],inactive
same,Potency,[2],inactive
same,Potency,[3],inactive
same,Potency,[4],inactive
same,outcome,[5],inactive
same,outcome,[6],inactive
same,Potency,[7],inactive
same,outcome,[8],inactive
same,outcome,[9],inactive
same,Potency,[10],inactive
same,outcome,[11],inactive
same,outcome,[12],inactive
same,outcome,[17],inactive
same,Potency,[13],inactive
same,Potency,[15],inactive
same,Potency,[18],inactive
same,Potency,[19],inactive
CCC(=O)C1CC(C(C)C)CC=C1C (stereo not given),Potency,[1],inactive
same,Potency,[2],inactive
same,Potency,[3],inactive
same,Potency,[4],inactive
same,outcome,[5],inactive
same,outcome,[6],inactive
same,Potency,[7],inactive
same,outcome,[8],inactive
same,outcome,[9],inactive
same,Potency,[10],inactive
same,outcome,[11],inactive
same,outcome,[12],inactive
same,outcome,[17],inactive
same,Potency,[13],inactive
same,outcome,[14],inactive
same,Potency,[15],inactive
same,Potency,[18],inactive
OCCN1CCN(CCCN2c3ccccc3Sc3ccc(Cl)cc32)CC1,Potency,[1],inactive
same,Potency,[2],inactive
same,Potency,[3],inactive
same,"fluorescence, relative to Rose Bengal",[5],0.837% [at 18.6 µM]
same,"fluorescence, % of fluorescein control",[6],0.0508% [at 18.6 µM]
same,"fluorescence, % of triamterene",[7],-0.38% [at 18.6 µM]
same,"fluorescence, % of fluorescent control",[8],-0.0409% [at 18.6 µM]
same,"fluorescence, % of fluorescein",[9],-0.0167% [at 18.6 µM]
same,"fluorescence, % of fluorescent control",[10],-0.0053% [at 18.6 µM]
same,activity change,[11],-0.0092% [at 18.6 µM]
same,"fluorescence, % of fluorescent control",[12],0.0511% [at 18.6 µM]
same,"fluorescence, % of Rose Bengal",[17],-0.146% [at 18.6 µM]
same,"fluorescence, % of fluorescent control",[13],0.0187% [at 18.6 µM]
same,"fluorescence, % of fluorescein control",[14],0.137% [at 18.6 µM]
same,"fluorescence, % of fluorescent control",[15],0.0774% [at 18.6 µM]
same,Potency,[18],inactive
same,Potency,[19],inactive
COC(=O)C1=C(C)NC(C)=C(C(=O)O[C@@H]2CCCN(Cc3ccccc3)C2)[C@@H]1c1cccc([N+](=O)[O-])c1,Potency,[1],inactive
same,Potency,[2],inactive
same,Potency,[4],13.3 µM (active)
same,outcome,[5],inactive
same,outcome,[6],inactive
same,Potency,[7],inactive
same,outcome,[8],inactive
same,outcome,[9],inactive
same,Potency,[10],inactive
same,outcome,[11],inactive
same,outcome,[12],inactive
same,outcome,[17],inactive
same,Potency,[13],inactive
same,outcome,[14],inactive
same,Potency,[15],inactive
O=C(O)CCCCCCCCCCCBr,Potency,[1],inactive
same,Potency,[2],inactive
same,Potency,[16],inactive
same,Potency,[3],inactive
same,outcome,[5],inactive
same,outcome,[6],inactive
same,outcome,[8],inactive
same,outcome,[9],inactive
same,Potency,[10],inactive
same,outcome,[11],inactive
same,outcome,[12],inactive
same,outcome,[17],inactive
same,Potency,[13],inactive
same,outcome,[14],inactive
same,Potency,[15],inactive
same,Potency,[18],inactive
O=[N+]([O-])c1cc(C2CCCCC2)c(O)c([N+](=O)[O-])c1,Potency,[1],inactive
same,Potency,[16],19.3 µM (active)
same,Potency,[3],0.343 µM (active)
same,Potency,[4],0.153 µM (active)
same,outcome,[5],inactive
same,outcome,[6],inactive
same,Potency,[7],inactive
same,outcome,[8],inactive
same,outcome,[9],inactive
same,Potency,[10],inactive
same,outcome,[11],inactive
same,outcome,[12],inactive
same,Potency,[13],inactive
same,outcome,[14],inactive
same,Potency,[15],inactive
same,Potency,[18],inactive
